# In the library only some 10% were active in any assay of this set; here they are far more common.
# FLuc inh-1 – inhibitors of firefly (Photinus pyralis) luciferase. Potency, µM (highest dose often 115 µM), hits mostly inhibitors. 76,000 tested, 2.5% active. purified P. pyralis luciferase, luminescence, biochemical; further: on the % scale 0 is the no-effect control and ±100 the full control effect; nearly all actives have a fitted effect of over 65% in size
# Target sequence (P08659 whole entry, looked up): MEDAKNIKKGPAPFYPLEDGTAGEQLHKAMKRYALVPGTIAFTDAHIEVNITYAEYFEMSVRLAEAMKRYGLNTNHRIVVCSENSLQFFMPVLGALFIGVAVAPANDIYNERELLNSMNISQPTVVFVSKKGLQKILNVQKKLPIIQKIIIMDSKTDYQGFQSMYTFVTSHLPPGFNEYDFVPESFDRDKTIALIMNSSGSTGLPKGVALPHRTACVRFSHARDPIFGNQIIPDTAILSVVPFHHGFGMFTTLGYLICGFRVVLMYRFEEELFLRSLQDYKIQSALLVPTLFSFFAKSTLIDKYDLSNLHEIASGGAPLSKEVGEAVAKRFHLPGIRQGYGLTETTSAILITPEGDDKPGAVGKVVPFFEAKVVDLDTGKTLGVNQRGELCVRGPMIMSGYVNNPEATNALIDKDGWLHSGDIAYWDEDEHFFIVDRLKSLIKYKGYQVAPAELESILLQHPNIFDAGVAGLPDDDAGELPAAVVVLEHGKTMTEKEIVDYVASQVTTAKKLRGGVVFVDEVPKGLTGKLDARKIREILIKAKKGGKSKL
#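 Biochemical qHTS: compound (6-point titration) added to 10uM D-luciferin plus 10uM ATP in Tris acetate pH 7.5 buffer with Mg, Tween-20 and BSA, then purified enzyme at 10nM; light output imaged.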
# NPR1 antag – blocks ANP-stimulated signaling of human Npr1 receptor; HEK293 hNpr1 GloSensor cGMP, ANP-stimulated luminescence; P16066; 76,000 tested, 1.6% active; Potency, µM (series often up to 46.3 µM), for the others: top-dose activity change, negative = inhibition, most hits filed as inhibitors; AID 1347048; calls by dose curve; further: on the % scale 0 is the no-effect control and ±100 the full control effect; nearly all actives have a fitted effect of over 60% in size
#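 Compound pre-incubated 30 min at room temperature on GloSensor-loaded HEK293 cells stably carrying hNpr1 and the pGS-40F cGMP biosensor. Stimulation uses hNppA at 0.1 nM final; luminescence is taken at baseline and 20 min post-agonist.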
# GPT2 inh – blocks human glutamate pyruvate transaminase 2. Recombinant GPT2, coupled pyruvate oxidase/HRP Amplex Red fluorescence. 100,000 tested, 0.25% active. Potency, µM (titrated, usually from 57.7 µM), for the others: at the top dose activity change, negative = inhibition, hits mostly inhibitors. Q8TD30; further: on the % scale 0 is the no-effect control and ±100 the full control effect; nearly all actives have a fitted effect of over 60% in size
#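 Fluorescence of coupled pyruvate oxidase/HRP/Amplex Red system (50uM Amplex, 30 min, dark) reports pyruvate formed by GPT2. Enzyme reaction: 10ng/uL GPT2, 2mM L-alanine, 250uM a-KG, 30 min room temperature, pH 7.5; 50uM AOA control.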
# HEK cytotox – HEK 293 cell cytotoxicity | 94,000 tested, 6.6% active | Potency, µM (highest dose often 115 µM), inactives show at the top dose activity change, negative = cytotoxicity, hits mostly inhibitors | AID 1345083 | HEK 293 viability, ATP luminescence (CellTiter-Glo), 48-72 h; further: on the % scale 0 is the no-effect control and ±100 the full control effect; nearly all actives have a fitted effect of over 60% in size
#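 HEK 293 cells seeded at 250 cells/well were exposed to compound for 48 or 72 hr at 37 degree Celsius. Viability taken as ATP content by CellTiter-Glo luminescence.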
# NIH3T3 tox – cytotoxic compounds in NIH 3T3 cells; NIH 3T3 viability, CellTiter-Glo ATP luminescence, 48-72 h; Potency, µM (highest dose often 96.7 µM), for the others: top-dose activity change, negative = cytotoxicity, usual class: inhibitors; 94,000 tested, 4.3% active; AID 1345082; further: on the % scale 0 is the no-effect control and ±100 the full control effect; nearly all actives have a fitted effect of over 55% in size
#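 Luminescent ATP readout (CellTiter-Glo, 10 min RT) after 48 or 72 hr compound exposure of NIH 3T3 cells seeded at 400 cells/well in 1536-well format; quantitative HTS.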
# FLuc SDR no ATP – binders stabilizing firefly luciferase, without ATP. AID 1963318. Potency, µM (doses to about 32.7 µM), without a hit: at the top dose activation (signal gain), actives largely listed as activators. shares compounds with FLuc inh-1. 1,300 tested, 7.8% active. Purified FLuc-C-HiBiT, Nano-Glo HiBiT luminescence, no ATP; further: nearly all actives have a fitted effect of over 55% in size
# FLuc SDR ATP – stabilizes firefly luciferase with ATP present | Potency, µM (top dose mostly 32.7 µM), without a hit: at the top dose activation (gain of signal), actives largely listed as activators | shares compounds with FLuc inh-1 | 1,300 tested, 8.7% active | purified FLuc-C-HiBiT + ATP, HiBiT complementation luminescence;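 further: signal reports ligand binding via conformational change of the enzyme rather than luciferase catalysis; % of control where 0% means no effect; nearly all actives have a fitted effect of over 55% in size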
# FLuc inh-2 – blocks firefly luciferase enzymatic activity; shares compounds with FLuc inh-1; 1,300 tested, 42% active; purified FLuc-C-HiBiT enzyme, luciferin luminescence; Potency, µM (top dose mostly 32.7 µM), for the others: top-dose activity change, negative = inhibition, actives largely listed as inhibitors; further: on the % scale 0 is the no-effect control and ±100 the full control effect; nearly all actives have a fitted effect of over 70% in size
# The depositor's hits bear a star; i = inactive; u = inconclusive; x = no result shown; [ ] = remark or other dose. Unless noted, the call rests on the fitted dose curve; in most records, active means well fitted curve in the direction sought with a large enough effect; inconclusive means small, poorly fitted or top-dose-only effect, or another doubt; inactive means no such curve, though single readings can be large; an effect the other way counts as inactive or inconclusive. Potency means the concentration at half of the fitted maximal effect.
SMILES,FLuc inh-1,NPR1 antag,GPT2 inh,HEK cytotox,NIH3T3 tox,FLuc SDR no ATP,FLuc SDR ATP,FLuc inh-2
Cc1c(-c2ccccc2F)[nH]c2ccc(CNC(=O)CCc3cc(=O)[nH]o3)cc12,2.82µM*,-14.9%,3.9%,-4.2%,u,26.8%,17.5%,9.89µM*
CCc1nc(-c2c3n(c(=O)n(Cc4ccc(F)c(F)c4)c2=O)CCCCC3)no1,i,0.1%,i,-28.9%,u,x,x,x
CSCc1nc(-c2ccncc2)nn1Cc1ccc2c(c1)OCO2,4.47µM*,11.2µM*,-12.7%,u,u,9.7%,18.9%,-12.9%
Cc1ccc(-c2cc3c(=O)n(CCNC(=O)Cc4cccc(F)c4)ccn3n2)c(C)c1,3.55µM*,-26.9%,i,u,u,u,u,5.56µM*
Cc1ccc(C(=O)Nc2ccc(-c3nc4ccccc4s3)c(O)c2)c(C)c1,x,x,x,x,x,14.1%,9.4%,0.0%
Cc1ccc(NC(=O)N2CCCC(c3noc(COc4ccccc4)n3)C2)cc1C (stereo unspecified),3.98µM*,-16.7%,i,u,u,24.8%,16.3%,8.81µM*
Cc1ccc(-c2cc3c(=O)n(CCNC(=O)c4ccc5ccccc5n4)ccn3n2)c(C)c1,u,u,i,u,u,x,x,x
CC1(C)[C@H](Cc2cc(CC3CCCCC3)on2)C[C@@H]1NC(=O)C1CCCC1,i,u,u,u,u,x,x,x
Cc1ccc(C2=NC3(CCN(C(=O)c4cccc(N(C)C)c4)CC3)ON2)cc1,14.1µM*,-16.7%,i,-24.0%,-23.7%,21.0%,u,u
COc1ccc(CN2C[C@H](O)C[C@H]2c2nc(-c3ccc(OC)cc3)no2)cc1,11.2µM*,u,1.3%[88.5 µM],u,-29.8%[174 µM],-1.0%[49.3 µM],1.3%[49.3 µM],u
O=C1CC(c2noc(-c3ccco3)n2)CN1C1CCCCC1 (stereo unspecified),i,-2.4%,i,-26.4%,-17.5%,x,x,x
COc1cccc(C(=O)N2CCC3(CC2)N=C(c2ccc(Br)cc2)NO3)c1,i,u,3.4%,u,u,x,x,x
COCCCNC(=O)c1cc2c(=O)[nH]c(C)cn2n1,u,3.8%,i,3.5%,i,x,x,x
O=C(CSc1nnc2ccccn12)Nc1cccc(-c2nc3ccccc3s2)c1,x,x,x,x,x,12.5%,9.2%,-6.8%
O=C(Nc1ccc2c(c1)OCCO2)N1CCC2(CC1)CC(N1CCCC1)CCO2 (stereo unspecified),6.31µM*,-8.2%,1.2%,12.0%,i,28.6%,u,u
COc1ccc(N2CCN(C(=O)c3noc(-c4ccc(C)cc4)n3)CC2)cc1,14.1µM*,-20.8%,0.8%,u,u,22.6%,15.1%,u
CCc1cccc(NC(=O)c2cc(-c3ccc[nH]3)n[nH]2)c1,8.91µM*,2.1%,i,-5.4%,-13.7%,11.6%,7.6%,u
COc1cc(O)cc(/C=C/c2cccc(O)c2)c1,x,x,i,x,x,x,x,x
